# The list is not random: actives were taken first. Their share in the collection is about 11%.
# Pf growth 48h: Primary qHTS for delayed death inhibitors of the malarial parasite plastid, 48 hour incubation | P. falciparum luciferase growth in erythrocytes, 48 h | Potency, µM (highest dose often 28.7 µM), for inactives: top-dose activity change, negative = inhibition, hits mostly inhibitors | 310,000 tested, 5.9% active
#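 Growth was read as firefly luciferase luminescence after a 48 h, 37 C, 5% CO2 exposure of compounds to reporter-bearing P. falciparum cultures (0.1% parasitemia, 2% hematocrit final) in Albumax-supplemented RPMI 1640.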
# HCV inhibitor: qHTS Assay for Inhibitors of Hepatitis C Virus (HCV); Huh7.5.1 HCVcc-Cre infection, luciferase reporter, 44 h; Potency, µM (highest dose often 41.8 µM), without a hit: top-dose activity change, negative = inhibition, actives largely listed as inhibitors; 340,000 tested, 3.4% active
#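 1,000 cells/well; 4 h culture; + compound; + HCVcc-Cre (~0.5 moi); 44 h; luciferase substrate, RT 15 min; read 15 sec.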
# Pf growth 96h: Primary qHTS for delayed death inhibitors of the malarial parasite plastid, 96 hour incubation. P. falciparum luciferase reporter growth, 96 h. Potency, µM (top dose mostly 28.7 µM), for inactives: at the highest dose activity change, negative = inhibition, usual class: inhibitors. 320,000 tested, 6.9% active
#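 Two-generation exposure (96 h) targets delayed-death phenotype. Reporter parasites carrying integrated firefly luciferase, in red cells at 2% hematocrit and 0.05% parasitemia final, kept at 37 C, 5% CO2; luminescence loss indicates inhibition.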
# AMA1 RON2 block: qHTS for Inhibitors of AMA1-RON; Towards Development of Antimalarial Drug Lead: Primary Screen; AID 720542, 2013; 360,000 tested, 0.2% active; Potency, µM (doses to about 58.2 µM), inactives show at the highest dose activity change, negative = inhibition, actives largely listed as inhibitors; AlphaScreen AMA1-biotinylated RON2 peptide binding;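 note: 0% = vehicle wells and -100% = peptide control; nearly all actives have a fitted effect of over 45% in size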
#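 AMA1 (3D7) with his tag at 25 nM final met compounds first, then biotinylated RON2 peptide at 25 nM; detection used donor plus acceptor beads, 10 µg/mL apiece, read by AlphaScreen after 30 min at room temperature.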
# AmpC no deterg: qHTS Inhibitors of AmpC Beta-Lactamase (assay without detergent); AmpC nitrocefin hydrolysis, absorbance 480 nm, 0.0001% Triton; Potency, µM (doses to about 57.1 µM), for the others: at the highest dose activity change, negative = inhibition, usual class: inhibitors; 330,000 tested, 0.52% active; AID 485341, 2010;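 note: plate controls were no compound for no effect and no enzyme for full effect; nearly all actives have a fitted effect of over 20% in size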
# Target sequence (P00811 whole entry, looked up): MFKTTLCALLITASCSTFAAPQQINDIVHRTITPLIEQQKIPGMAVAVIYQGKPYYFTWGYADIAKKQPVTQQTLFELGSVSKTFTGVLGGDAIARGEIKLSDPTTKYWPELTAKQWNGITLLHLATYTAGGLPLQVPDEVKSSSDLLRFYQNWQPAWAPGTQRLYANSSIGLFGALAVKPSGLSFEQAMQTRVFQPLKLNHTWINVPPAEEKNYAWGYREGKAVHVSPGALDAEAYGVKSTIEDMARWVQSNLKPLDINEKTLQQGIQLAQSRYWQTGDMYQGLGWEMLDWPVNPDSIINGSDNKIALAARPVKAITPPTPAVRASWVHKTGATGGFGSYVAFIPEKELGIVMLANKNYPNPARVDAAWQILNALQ
#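 AmpC (5.3 nM in the dispensed reagent) in 20 mM phosphate pH 7.0 with 0.01% (detergent screen) or 0.0001% Triton X-100 was preincubated with compounds for 15 min at room temperature. Nitrocefin was then added from an 800 uM solution, and hydrolysis was followed at 480 nm.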
# AmpC inh detg: qHTS Inhibitors of AmpC Beta-Lactamase (assay with detergent); P00811; AmpC hydrolysis of nitrocefin, absorbance 480 nm, 0.01% Triton; Potency, µM (doses to about 114 µM), for inactives: at the top dose activity change, negative = inhibition, usual class: inhibitors; 370,000 tested, 0.041% active; AID 485294, 2010;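 note: 0% = no-compound wells and -100% = no-enzyme wells; nearly all actives have a fitted effect of over 25% in size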
#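 AmpC (5.3 nM in the dispensed reagent) in 20 mM phosphate pH 7.0 with 0.01% (detergent screen) or 0.0001% Triton X-100 was preincubated with compounds for 15 min at room temperature. Nitrocefin was then added from an 800 uM solution, and hydrolysis was followed at 480 nm.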
# Starred values were filed as active, the others as inactive; ? = inconclusive; . = no result given; [ ] = remark or other dose. Calls come from the whole dose curve; as a rule, active = well fitted curve in the direction sought with a large enough effect; inconclusive = small, poorly fitted or top-dose-only effect, or another doubt; inactive = no such curve, though single readings can be large; an effect the other way counts as inactive or inconclusive. Unless noted, % is set by controls: 0 for no effect and ±100 for the full control effect; potency is the fitted concentration of half-maximal effect.
SMILES,Pf growth 48h,HCV inhibitor,Pf growth 96h,AMA1 RON2 block,AmpC no deterg,AmpC inh detg
COc1ccc(C(C(=O)NC2CCCC2)N(C(=O)c2snc(-c3ccc(F)cc3)c2N)c2ccc(OC)cc2)cc1 (centres undefined),?,?,5.22µM*,12.3%,-6.2%,-9.8%
CN(Cc1cn(C)c2ccccc12)C(=S)Nc1cc(F)cc(F)c1,11.7µM*,-10.9%,-11.3%,?,-5.6%,2.4%
COc1ccc(Nc2ccnc3ccccc23)cc1,11.7µM*,?,?,-3.2%,-19.4%,-12.4%
CCOC(=O)c1cnc(-n2nc(C)cc2C)nc1NC,0.0%,-13.3%,-23.5%[5.75 µM],129.2%,-1.5%,-1.4%
O=C(c1ccc(CS(=O)(=O)c2ccc(Br)cc2)o1)N1CCCC1,.,?,7.38µM*,0.0%,-2.5%,?
N#C/C(=C\c1cccc([N+](=O)[O-])c1)C(=O)NCc1cccnc1,7.1%,-0.8%,6.57µM*,2.7%,-11.0%,-1.0%
CC(C)(C)c1ccc(-n2ncc3c2CCCC3NC(=O)C2(C(N)=O)CC2)cc1 (centres undefined),-14.0%,?,13.1µM*,10.5%,105.0%,-4.3%
Cc1cn2c(=O)cc(COC(=O)COc3ccccc3C)nc2s1,.,.,.,.,.,18.0%
Cc1ccc(Nc2nc3nonc3[nH]c2=O)cc1C,45.5%,-6.9%,5.22µM*,7.0%,-49.6%,-5.0%
COc1ccc(S(=O)(=O)NCCc2sc(-c3ccccc3)nc2C)cc1F,.,.,.,.,.,-1.1%
COc1cc(NC(=O)c2ccccc2[N+](=O)[O-])ccc1NC(=O)C(C)C,7.3%,0.3%,9.28µM*,-5.2%,-6.2%,-9.2%
Cc1ccc(C)c(S(=O)(=O)c2cn(Cc3ccccc3)c3cc(N4CCCC4)c(F)cc3c2=O)c1,.,.,.,.,.,8.3%
Cc1c(C(=O)N2CCN(c3ccc(F)cc3)CC2)sc2nc(-c3ccccc3)cn12,21.2%,1.2%,21.4%,-8.8%,-8.1%,-0.8%
O=C(NCCOc1ccc(Cl)cc1)c1ccco1,-3.3%,-3.0%,2.08µM*,-24.2%,-1.3%,?
COC(=O)[C@@H]1CC[C@H](C)[C@@H](c2ccc(C)cc2)N1C(=O)c1ccc(/C=N/O[C@@H](C)c2cn([C@H](CO)Cc3ccccc3)nn2)cc1,3.7µM*,-8.8%[8.37 µM],4.65µM*,.,243.7%,-0.4%
COc1ccccc1CNc1ncnc2c1c(-c1ccccc1)cn2-c1cccc(C)c1,.,.,.,.,.,-5.3%
CC(=O)Nc1ccc(C)c(NS(=O)(=O)c2cccc(C(F)(F)F)c2)c1,1.85µM*,21.0%,3.7µM*,0.5%,-14.3%,-2.4%
COc1cccc(C(=O)Nc2ccc(NC(=O)C3CC=CCC3C(=O)O)cc2)c1 (centres undefined),149.8%,20.5%,11.7µM*,25.7%,-20.0%,-11.4%
CCCc1noc(-c2ccc(N3CCCCC3)c([N+](=O)[O-])c2)n1,.,.,.,.,.,25.0%
CCc1ccc(NC(=O)CN(c2ccc(C)cc2)S(=O)(=O)c2cccs2)cc1,.,.,.,.,.,2.0%
CCC(C)NC(=O)c1ccc2nc(CCc3ccccc3)oc2c1 (centres undefined),.,.,.,.,.,-1.2%
COc1ccc(COn2nnc3ccc(S(=O)(=O)N4CCOCC4)cc32)cc1F,?,10µM*,?,-4.2%,-2.5%,-14.6%
CCn1c(=N)n(CC(O)COc2ccc(C)cc2)c2ccccc21 (centres undefined),3.7µM*,?,13.1µM*,-6.9%,-1.3%,7.7%
COc1ccccc1N1CCN(C(c2cccs2)C(C)NS(=O)(=O)c2ccccc2)CC1 (centres undefined),?,?,7.38µM*,-18.4%,?,?
Cc1cccc(C)c1NC(=S)N(Cc1ccccc1)Cc1cccnc1,?,7.7%,-19.1%,-19.3%,-16.7%,-13.0%
SMILES,Pf growth 48h,HCV inhibitor,Pf growth 96h,AMA1 RON2 block,AmpC no deterg,AmpC inh detg
CC(=O)c1ccc(NC(=O)C2CCC(CNS(=O)(=O)c3ccc4c(c3)CCCC(=O)N4)CC2)cc1 (centres undefined),.,.,.,.,.,2.8%
COc1cc(OC)c(NC(=O)C(NS(=O)(=O)c2cccc3nsnc23)c2ccccc2)cc1Cl (centres undefined),.,.,.,.,.,0.5%
O=C(NCCc1ccccc1)Nc1cccc(Cl)c1,-4.3%,-3.8%,2.94µM*,8.5%,-50.5%,-5.5%
CCC1=C(OC(=O)N(CC)CC)N2C(=O)OC(=NCC3CC3)[C@]2(C)[C@H]2C1=CC[C@H]1C(=O)NC(=O)[C@H]12,?,26.9%[8.37 µM],?,14.0%,30.6%,-5.0%
COc1ccc(NC(=O)C(Sc2ccccc2)c2ccccc2)c(OC)c1 (centres undefined),-24.2%,?,2.62µM*,-22.7%,-21.2%,0.0%
CC(=O)c1ccc(N2CCN(C(=O)C3CCN(S(=O)(=O)c4ccc(Br)s4)CC3)CC2)cc1,.,.,.,.,.,10.9%
O=c1c2c3nc4ccccc4nc3n(-c3ccc4c(c3)OCCO4)c2ncn1CC1CCCO1 (centres undefined),?,.,32.0%,.,0.7%,-14.3%
Cc1ccc(COc2coc(CN3CCN(C(=O)c4ccco4)CC3)cc2=O)cc1,11.7µM*,-6.7%,?,7.0%,2.8%,0.0%
CC(/C=C/C=C/c1ccccc1)=N\NC(=O)c1cccnc1,-23.0%,6.8%,?,47.5%,-14.3%,?
C#CCSC1=C(C#N)C(c2cccs2)C(C(=O)OCC)=C(C)N1 (centres undefined),10.4µM*,?,2.8%,16.3%,-21.6%,?
CC(C)(C)c1ccc(CN(Cc2ccco2)c2cnc(S(C)(=O)=O)nc2C(=O)Nc2ccc(F)cc2)cc1,.,.,.,.,.,19.1%
CCn1c(=O)n(-c2ccc(Cl)cc2)c(=O)c2c3c(sc21)COC(C)(C)C3,?,-21.8%,7.38µM*,17.5%,-3.4%,1.3%
Cn1c(SCC(=O)N2CCCc3ccccc32)ncc(C(=O)Nc2ccc(Cl)cc2)c1=O,.,.,.,.,.,-2.2%
CC(Nc1nc(-c2ccc(F)cc2)cs1)c1nc2cc(Cl)c(Cl)cc2n1CCOCCO (centres undefined),.,-15.4%,.,0.0%,.,.
O=C(c1ccc(Br)cc1)c1coc2ccc(O)cc12,.,-11.4%,.,-12.9%,.,.

# Bioassay records (PubChem)
